Assay results: PubChem BioAssay (NCATS)
Results filed as inconclusive are left out. Calls of active or inactive are those of the source. Calls follow the shape of the dose curve; as a rule, active = well fitted cell-killing curve with a large enough effect; inconclusive = small, poorly fitted or top-dose-only effect; inactive = flat fitted curve, though single readings scatter.

test: Cell Viability - Mesenchymal (AID 546); conditions: mesenchymal cells viability, qHTS; series mostly up to 91.7 µM; activity change, negative = cytotoxicity: at the top concentration;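 also: cells exposed to compound for 40 hours before reading; 0% = DMSO only and -100% = 100 µM tamoxifen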
Source text: NIH Chemical Genomics Center [NCGC]
NIH Molecular Libraries Screening Centers Network [MLSCN]
National Institutes of Environmental Health Sciences [NIEHS]
National Toxicology Program [NTP]
We have developed a 1536-well cell-based assay for quantitative high throughput screening (qHTS) against a number of cell lines to determine in vitro cytotoxicity of small molecules. This particular assay uses the kidney mesenchymal cell line which is derived from normal human renal glomeruli.
NCGC Assay Protocol Summary:
The CellTiter-Glo luminescent cell viability assay (Promega) is a homogeneous method to measure the number of viable cells in culture. The end point readout of this assay is based on quantitation of intracellular ATP, an indicator of metabolic activity, using the luciferase reaction. Luciferase catalyzes the oxidation of beetle Luciferin to oxyluciferin and light in the presence of ATP. The luminescent signal is proportional to amount of ATP present.
Using the CellTiter-Glo luminescent cell viability assay, the amount of cellular ATP was measured in the kidney mesenchymal cell line with complete culture medium following compound treatment for 40 hours. The assay was performed in opaque white Kalypsys 1536-well plates. In the screen, tamoxifen and doxorubicin were used as positive controls. Library compounds were measured for their ability to cause acute toxicity in the cell line, as reflected by a decrease in intracellular ATP levels, in a concentration-dependent manner. […] AC50 values were determined from concentration-response data modeled with the standard Hill equation.
qHTS protocol for CellTiter Glo kidney mesenchymal cells cellular assay
[Step] [Parameter] [Value] [Description]
1. Reagent; 5 uL; 1000 kidney mesenchymal cells/well
2. Time; 5 hr; 37 °C incubation
4. Controls; 23 nL; Tamoxifen 0.34 uM to 100 uM & Doxorubicin 0.02 nM to 100 uM
5. Time; 40 hr; 37 °C incubation
6. Reagent; 5 uL; CellTiter Glo reagent
7. Time; 20 min; Room Temperature
8. Detection; Luminescence; Viewlux plate reader
Keywords: cell viability, cytotoxicity, Kidney mesenchymal cell line, luminescence, NTPHTS, NTPHTS_NCGC, NIEHS, EPA, DSSTox, MLSMR, MLSCN, NIH Roadmap, qHTS, NCGC

Structure (SMILES) | outcome | activity change, negative = cytotoxicity
CCCCCCCCCCCCOS(=O)(=O)O | inactive | –
C[C@]12C[C@H](O)[C@H]3[C@@H](CCC4=CC(=O)CC[C@@]43C)[C@@H]1CC[C@@H]2C(=O)CO | – | -17.5% (inactive)
CC12CCC(CC1)C(C)(C)O2 | – | -4.66% (inactive)
[Cl][In]([Cl])[Cl] | – | 6.13% (inactive)
COc1ccccc1O | inactive | –
CCCCOC(=O)c1ccc(O)cc1 | – | -12.8% (inactive)
NCCNCCNCCN | – | 11.8% (inactive)
CC1(C)[C@@H]2CC[C@@]1(C)C(=O)C2 | – | 9.92% (inactive)
Oc1cccc(O)c1 | – | 1.2% (inactive)
Cc1cc2nc3c(=O)[nH]c(=O)nc-3n(C[C@H](O)[C@H](O)[C@H](O)CO)c2cc1C | – | 6.38% (inactive)
COC(=O)C1=C(C)NC(C)=C(C(=O)OC)C1c1ccccc1[N+](=O)[O-] | – | -17.9% (inactive)
NC(=O)c1ncn([C@@H]2O[C@H](CO)[C@@H](O)[C@H]2O)n1 | – | -37.1% (inactive)
Cc1cc(CC(=O)O)n(C)c1C(=O)c1ccc(Cl)cc1 | – | -7.25% (inactive)
O=C1O[C@H]([C@@H](O)CO)C(O)=C1O | – | 0.378% (inactive)
NC(=O)N/N=C/c1ccc([N+](=O)[O-])o1 | – | 0.0797% (inactive)
Nc1ccc(S(=O)(=O)Nc2nccs2)cc1 | – | -2.03% (inactive)
NCCNCCNCCNCCN | – | 14.8% (inactive)
